Assay results: PubChem BioAssay (NCI)
“And” between values parts separate entries of the source, which are not always exact repeats. Equal values may be shown once. The panel holds about 83,000 compounds, 20% with a hit somewhere; the sample as a whole holds those more often.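 For each line, cells grew in 96-well plates with the test compound present at a single concentration for 48 hours.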 The source made the active and inactive calls. The calls were made as follows: active = growth percent below 10; inactive = the rest.

Columns and labels:
Experiment in all cases: NCI-60 one-dose screen, 48 h (100 = growth as untreated, 0 = no growth, -100 = all killed)
NCI-H23 lung = conditions: 10 µM unless noted
NCI-H226 lung = conditions: 10 µM unless noted
NCI-H322M lung = conditions: 10 µM unless noted
HOP-62 NSCLC = conditions: 10 µM unless noted
NCI-H460 lung = conditions: 10 µM unless noted
NCI-H522 lung = conditions: 10 µM unless noted
A549/ATCC NSCLC = conditions: 10 µM unless noted
786-0 renal = conditions: 10 µM unless noted
DU-145 prostate = conditions: 10 µM unless noted
K-562 leukemia = conditions: 10 µM unless noted
MALME-3M melanoma = conditions: 10 µM unless noted
MDA-MB-231 breast = conditions: 10 µM unless noted
RXF 393 renal = conditions: 10 µM unless noted
SF-268 CNS = conditions: 10 µM unless noted
SF-295 CNS = conditions: 10 µM unless noted
SF-539 CNS = conditions: 10 µM unless noted
UACC-257 melanoma = conditions: 10 µM unless noted
M14 melanoma = conditions: 10 µM unless noted
HCT-15 colon = conditions: 10 µM unless noted
HOP-92 NSCLC = conditions: 10 µM

| SMILES | growth (NCI-H23 lung) | growth (NCI-H226 lung) | growth (NCI-H322M lung) | growth (HOP-62 NSCLC) | growth (NCI-H460 lung) | growth (NCI-H522 lung) | growth (A549/ATCC NSCLC) | growth (786-0 renal) | growth (DU-145 prostate) | growth (K-562 leukemia) | growth (MALME-3M melanoma) | growth (MDA-MB-231 breast) | growth (RXF 393 renal) | growth (SF-268 CNS) | growth (SF-295 CNS) | growth (SF-539 CNS) | growth (UACC-257 melanoma) | growth (M14 melanoma) | growth (HCT-15 colon) | growth (HOP-92 NSCLC) |
| --- | --- | --- | --- | --- | --- | --- | --- | --- | --- | --- | --- | --- | --- | --- | --- | --- | --- | --- | --- | --- |
| CC[n+]1c(-c2ccccc2)c2cc(N)ccc2c2ccc(N)cc21 | -9.43% (active) | 25.2% (inactive) | 25.9% (inactive) | 1.84% (active) | 3.56% (active) | -28.2% (active) | 30.2% (inactive) | 15.6% (inactive) | 9.09% (active) | 39% (inactive) | -25% (active) | 33.1% (inactive) | -16.7% (active) | -26.3% (active) | 13.6% (inactive) | -12.7% (active) | -19.3% (active) | 33% (inactive) | 88.9% (inactive) |  |
| CC1=C(CO)C2=C(C)C3(CC3)[C@@](C)(O)C(=O)C2=C1 | -18.2% (active) | -28.6% (active) | -24.9% (active) | -36% (active) | -1.95% (active) | -81.7% (active) | 2.23% (active) | -21.3% (active) | -20.1% (active) | 26.3% (inactive) | -87.5% (active) | 4.5% (active) | 8.42% (active) | 4.48% (active) | -8.22% (active) | -62.8% (active) | -1.44% (active) | -59.3% (active) | -22.2% (active) |  |
| CC[C@@]1(O)C[C@H](OC2CC(N(C)C)C(O)C(C)O2)c2c(O)c3c(c(O)c2[C@H]1OC1CC(N(C)C)C(O)C(C)O1)C(=O)c1cccc(O)c1C3=O (some centres not stated) | -37.2% (active) | -16.2% (active) | -31.5% (active) | -20.2% (active) | -4.36% (active) | -65% (active) | 1.57% (active) | -2.72% (active) | -4.8% (active) | -28.5% (active) | -93.7% (active) | -9.74% (active) | 0.503% (active) | -19.3% (active) | -27.2% (active) | -48.9% (active) | 2.59% (active) | -87.2% (active) | -49.7% (active) |  |
| COC1=C(C)C(=O)C2=C(C1=O)C(CO)N1C(C#N)C3CC4C(C1C2N1CCOC41)N3C (configuration not stated) | -45.1% (active) | -14.5% (active) | -23.7% (active) | -42% (active) | -14.9% (active) | -83.2% (active) | -3.64% (active) | -21.9% (active) | 1.67% (active) | -45.3% (active) | -97.4% (active) | -11.9% (active) | -88.9% (active) | -13.6% (active) | -29.7% (active) | -60.3% (active) | 2.61% (active) | -85.9% (active) | -29.8% (active) |  |
| NCCc1ccc(OCc2ccccc2)c(OCc2ccccc2)c1 | 87.6% (inactive) | 103% (inactive) | 85.4% (inactive) | 87.3% (inactive) | 60.6% (inactive) |  |  | 84.2% (inactive) | 97.3% (inactive) | 30.8% (inactive) | 106% (inactive) | 79.2% (inactive) | 62.2% (inactive) | 89.2% (inactive) | 97.1% (inactive) | 93.1% (inactive) |  | 102% (inactive) | 75.3% (inactive) | -2.74% (active) |
| CC[C@@]1(O)C(=O)OCc2c1cc1n(c2=O)Cc2cc3ccccc3nc2-1 | -26.7% (active) | -54% (active) | -19.4% (active) | -10.3% (active) | -25.8% (active) | -49% (active) | -21.1% (active) | -18.5% (active) | -31.9% (active) | 0.554% (active) | -59.5% (active) | 28.6% (inactive) | 6.33% (active) | 2.82% (active) | -14.4% (active) | -46.4% (active) | -17.8% (active) | -39% (active) | -18.7% (active) |  |
| CCOC(=O)C(NC(=O)C(Cc1ccc(N(CCCl)CCCl)cc1)NC(C)=O)C(C)C (configuration not stated) | 81% (inactive) | 90.8% (inactive) | 95.4% (inactive) | 83.5% (inactive) | 49.9% (inactive) | 64.1% (inactive) | 56% (inactive) | 88.6% (inactive) | 99.7% (inactive) | 85.6% (inactive) | 91.7% (inactive) | 96.8% (inactive) | 96.4% (inactive) | 71.5% (inactive) | 86% (inactive) | 77.3% (inactive) | 87.2% (inactive) | 84.1% (inactive) | 94.9% (inactive) | 98.7% (inactive) |
| COC1CC(CC2CCC(C)C(C(C)C(=O)O)O2)OC2(OC(C)(C3CCC(C)(C4OC(C5OC(O)(CO)C(C)CC5C)CC4C)O3)CC2C)C1C (configuration not stated) | 9.19% (active) | 22% (inactive) | 9.36% (active) | 10.1% (inactive) | 4.73% (active) | -55.7% (active) | 7.35% (active) | 6.74% (active) | 17.5% (inactive) | -67.6% (active) | -96% (active) | -21.7% (active) | 28% (inactive) | 10.7% (inactive) | -39.2% (active) | -49.1% (active) | 7.33% (active) | -71.9% (active) | 5.7% (active) |  |
| CC[C@@]1(O)C[C@H](OC2CC(N(C)C)C(OC3CC(O)C(OC4CCC(=O)C(C)O4)C(C)O3)C(C)O2)c2c(cc3c(c2O)C(=O)c2c(O)ccc(O)c2C3=O)[C@H]1C(=O)OC (some centres not stated) | -8.87% (active) | -55.7% (active) | -17.8% (active) | 5.22% (active) | -14.4% (active) | -48.1% (active) | -10.6% (active) | 17.3% (inactive) | 1.38% (active) | 0.0817% (active) | -12.2% (active) | 28.4% (inactive) | 12.6% (inactive) | 22.7% (inactive) | 8.52% (active) | -5.75% (active) | -30.9% (active) | 3.55% (active) | -70.6% (active) |  |
| C[C@]12CC[C@H](O)CC1=CC[C@@H]1[C@@H]2CC[C@]2(C)C(=O)CC[C@@H]12 | 96% (inactive) | 102% (inactive) | 91% (inactive) | 96.4% (inactive) | 108% (inactive) | 48% (inactive) | 106% (inactive) | 92.6% (inactive) | 122% (inactive) | 80.5% (inactive) | 80.9% (inactive) | 106% (inactive) | 110% (inactive) | 106% (inactive) | 102% (inactive) | 100% (inactive) | 102% (inactive) | 101% (inactive) | 99.7% (inactive) |  |
| Cc1ccc(C(=O)OC(C(=O)O)C(OC(=O)c2ccc(C)cc2)C(=O)O)cc1 (configuration not stated) (tested in a mixture with another compound) | 41.4% (inactive) | 51.1% (inactive) | 83.2% (inactive) | 66.1% (inactive) | 52.4% (inactive) | 52.6% (inactive) | 71% (inactive) | 46% (inactive) | 76% (inactive) | 11.1% (inactive) | 51.6% (inactive) |  | 54.1% (inactive) | 68.5% (inactive) | 61.8% (inactive) | 70.2% (inactive) | 46.1% (inactive) | 45.2% (inactive) | 16.3% (inactive) | 17.7% (inactive) |
| COc1ccccc1/C=C(/C)[N+](=O)[O-] | 88.3% (inactive) and 90.8% (inactive) | 100% (inactive) and 105% (inactive) | 92.7% (inactive) and 92.2% (inactive) | 109% (inactive) and 83.1% (inactive) | 87.3% (inactive) and 107% (inactive) | 50% (inactive) and 84.5% (inactive) | 93.3% (inactive) and 76.9% (inactive) | 82.2% (inactive) and 101% (inactive) | 27.7% (inactive) and 107% (inactive) | 39.9% (inactive) and 97.5% (inactive) | 72.8% (inactive) and 89.3% (inactive) | 70% (inactive) and 105% (inactive) | -1.25% (active) and 116% (inactive) | 80.5% (inactive) and 99.1% (inactive) | 102% (inactive) and 94.6% (inactive) | 88% (inactive) and 96.8% (inactive) | 80.9% (inactive) and 75% (inactive) | 79.2% (inactive) and 95% (inactive) | 32.3% (inactive) and 99.8% (inactive) | 96.5% (inactive) |
| Oc1cc[c]([Hg][Cl])cc1 | 87.8% (inactive) | 113% (inactive) | 93.4% (inactive) | 123% (inactive) | 88.8% (inactive) | -47% (active) | 99.3% (inactive) | 102% (inactive) | 94.3% (inactive) | 60.2% (inactive) | 94.2% (inactive) |  | 116% (inactive) | 95.4% (inactive) | 113% (inactive) | 121% (inactive) | 99.6% (inactive) | 91.1% (inactive) | 91.4% (inactive) | 161% (inactive) |
| CC[C@](O)(C(=O)O)c1cc2n(c(=O)c1CO)Cc1cc3ccccc3nc1-2 | -22.8% (active) | -27.8% (active) | -5.59% (active) | 1.05% (active) | -6.64% (active) | -50.6% (active) | -5.92% (active) | -21.9% (active) | -30.7% (active) | -27.9% (active) | -38.2% (active) | 34.5% (inactive) | 9.87% (active) | 8.53% (active) | -13.2% (active) | -48.2% (active) | 0.116% (active) | -26.5% (active) | -5.77% (active) | -39% (active) |
| COc1cccc2c1cc([N+](=O)[O-])c1c(C(=O)O)cc3c(c12)OCO3 | 56.4% (inactive) and 93% (inactive) | 79.8% (inactive) and 107% (inactive) | 50.4% (inactive) and 99% (inactive) | 82.4% (inactive) and 101% (inactive) | 33.5% (inactive) and 106% (inactive) | 35% (inactive) and 63.9% (inactive) | 76.6% (inactive) and 116% (inactive) | 77.3% (inactive) and 98.8% (inactive) | 15.6% (inactive) and 118% (inactive) | 73.5% (inactive) and 67.8% (inactive) | 106% (inactive) and 98.7% (inactive) | 88.4% (inactive) and 106% (inactive) | 49.1% (inactive) and 101% (inactive) | 45.9% (inactive) and 113% (inactive) | 44.9% (inactive) and 90.4% (inactive) | 71.9% (inactive) and 90% (inactive) | 97.7% (inactive) and 111% (inactive) | 84.5% (inactive) and 99% (inactive) | 69.3% (inactive) and 105% (inactive) | 84% (inactive) |
